# The panel holds about 83,000 compounds, 20% with a hit somewhere; the sample as a whole holds those more often.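 Interpretation: 100, growth as untreated; towards 0, rising growth inhibition; 0, no net growth; 0 to -100, cell death. Compounds scoring below 10 were considered active.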 A number with no mark means an inactive call. The source made the active and inactive calls.
# Test system: MDA-MB-468 breast
# Assay: NCI-60 one-dose screen, 48 h (100 = growth as untreated, 0 = no growth, -100 = all killed)
# Details: 10 µM unless noted
row,SMILES,growth
1,CCCCN(CCCC)CC(C)(C)C(O)c1ccc(OC)c2ccccc12 (configuration not stated),41.8%
2,COc1ccc(C2C(C#N)=C(N)Oc3c2ccc2ccccc32)cc1 (configuration not stated),14.5%
3,C[C@]1(CO)C[C@@H](O)C[C@]2(C)[C@@H]1CC[C@@]13C[C@@H]4[C@@H](C[C@H]12)[C@]4(C)C3,113%
4,O=C(Nc1cccc(-n2ccc3c(NC(=O)c4ccccc4)ncnc32)c1)Nc1ccc(Cl)c(C(F)(F)F)c1,-2.39% (active)
5,COc1ccc(C2=NNC(c3ccc(Oc4nc5c(c(=O)n(C)c(=O)n5C)n4C)c(OC)c3)C2)cc1 (configuration not stated),89.5%
6,S=C(Nc1ccc(C2=NCCN2)cc1)Nc1ccc(C2=NCCN2)cc1,67.6%
7,Nc1n[nH]c2ccc([C@@H]3Nc4ccc5[nH]ncc5c4[C@H]4C5C=CC(C5)[C@@H]34)cc12 (some centres not stated),-12.2% (active)
8,O=C(COc1ccc(/C=C2\Cc3ccc(Cl)cc3C2=O)cc1)Nc1nc2ccccc2s1,109%
9,COc1cc2c(cc1O)C(=O)CCCC2,87.3%
10,Nc1c(Cl)cc2c(c1Br)C(=O)c1ccccc1C2=O,85.4%
11,O=C(Nc1cccc2[nH]c(C(F)(F)F)nc12)c1ccc(Br)cc1F,11.9%
12,Cc1cccc(-n2c(C)nc3ccc(NC(=O)NCCCl)cc3c2=O)c1,92.7%
13,CC(C)c1nc(N(C)S(C)(=O)=O)nc(-c2ccc(F)cc2)c1/C=C/[C@@H](O)C[C@@H](O)CC(=O)O,99.4%
14,O=C1CC(C(F)(F)F)Cc2nc3ccc(Br)cc3cc21 (configuration not stated),94.8%
15,CN(CCOc1ccc(CC2SC(=O)NC2=O)cc1)c1ccccn1 (configuration not stated),100%
16,CCOC(=O)/C=c1\sc2n(c1=O)C1C(NN=2)N(CC)C(=O)N1CC (configuration not stated),48.4%
17,COc1cccc(/C=C/C(=O)c2cc3c(N)c(C(=O)Nc4cccc5ccccc45)sc3nc2C)c1,17.4%
18,O=C(CN1CCCCCC1)Nc1nc2ccc(NCc3ccc(Cl)cc3)cc2s1,85.2%
19,O=C(CCCCC(=O)N/N=C\c1ccccc1O)N/N=C\c1ccccc1O,22.4%

row,SMILES,growth
1,CCCCCOc1ccc(C(=O)/C(Br)=C/C(=O)O)cc1,89.2%
2,CCOC(=O)c1c(NC(=O)CSc2n[nH]c3nc4ccccc4n23)sc(CC)c1C,68.6%
3,O=C(c1ccccc1)c1ccc(Oc2ccc([N+](=O)[O-])cc2[N+](=O)[O-])cc1,5.3% (active)
4,Nc1ccc(N)c2c1C(=O)c1cccc([N+](=O)[O-])c1C2=O,54.8%
5,CCOP(=O)(OCC)OC[C@]12CC[C@@H](C)[C@H](C)C1C1=CC[C@@H]3[C@@]4(C)CCCNC(C)(C)[C@@H]4CC[C@@]3(C)[C@]1(C)CC2 (some centres not stated),-51% (active)
6,C[C@]12CC[C@@H]3c4ccc(OCC(=O)O)cc4CC[C@H]3[C@@H]1CCC2=O,113%
7,O=S1(=O)NCCCN1CCNc1nccc(-c2c(-c3cccc(O)c3)nc3sccn23)n1,78.8%
8,N=S(c1ccccc1[N+](=O)[O-])c1ccccc1[N+](=O)[O-],15.1%
9,C=C(C)[C@@H]1CC[C@]2(C)[C@H](CC=C3[C@@H]4CC(C)(C)CC[C@]4(C(N)=O)CC[C@]32C)[C@@]1(C)CCC#N,15.1%
10,COc1ccc(-c2nc(SCC(C)C)nc(Nc3ccccc3)c2C#N)cc1,80.7%
11,COc1ccc(C=Nc2c(C(=O)Nc3cccc(Cl)c3C)sc3nc(C)c(C(=O)/C=C/c4ccc(OC)cc4)cc23)cc1,17.3%
12,O=C(Nn1c2c(sc1=NCc1ccccc1)C(=O)c1ccccc1C2=O)c1cc2ccc1CCc1ccc(cc1)CC2,80%
13,CNC1=C([N+](=O)[O-])C(c2ccccc2O)C(C#N)=C(c2cccs2)O1 (configuration not stated),74.5%
14,COc1cc(-c2nc3ccc(C)cc3[nH]2)ccc1OCC(=O)N=Nc1c(O)[nH]c2ccccc12,-85.9% (active)
15,COc1ccc(NC2=C(Cl)C(=O)C(C)=C(C)C2=O)cc1OC,-38.8% (active)
16,COc1cc2c(cc1I)-c1c(cc(OC)c(OC)c1OC)CC[C@@H]2NC(C)=O,-6.02% (active)
17,CN(C)CCCSc1ccccc1NC1=C(Cl)C(=O)C(Nc2ccccc2SCCCN(C)C)=C(Cl)C1=O,-61.4% (active)
18,C/C(=C(/c1ccc(O)cc1)c1ccc(OCCN(C)C)cc1)c1ccccc1,58.4%

# From PubChem BioAssay (NCI)
